Screens (PubChem BioAssay)
The list is not random: actives were taken first. Their share in the collection is about 3.3%.
PI5P4K alpha inh: qHTS for Inhibitors of phosphatidylinositol 5-phosphate 4-kinase (PI5P4K); max response, %; actives 1.2% (n = 330,000); PI5P4Kalpha enzyme, ADP-Glo luminescence, 60 min; hits give low values; AID 652105, 2013; active = max response of -50% or lower; inconclusive = between -30% and -50%; inactive = -30% or higher; also: value at the top dose of about 77 µM
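Reactions run in 0.038 M HEPES pH 7.4, 0.28 mM EGTA, 0.1% CHAPS and 5% DMSO, with PI5P4Kalpha, substrate, compound and 5 microM ATP final, one hour at room temperature. Readout is ADP-Glo luminescence.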
DRD3 agonist: qHTS of D3 Dopamine Receptor Agonist: qHTS. D3R DiscoveRx beta-arrestin cells, luminescence, 90 min. max activation, %. actives 0.58% (n = 410,000). D(3) dopamine receptor (Homo sapiens), P35462; in the data active = max activation above about 30%
Target sequence (P35462 whole entry, looked up): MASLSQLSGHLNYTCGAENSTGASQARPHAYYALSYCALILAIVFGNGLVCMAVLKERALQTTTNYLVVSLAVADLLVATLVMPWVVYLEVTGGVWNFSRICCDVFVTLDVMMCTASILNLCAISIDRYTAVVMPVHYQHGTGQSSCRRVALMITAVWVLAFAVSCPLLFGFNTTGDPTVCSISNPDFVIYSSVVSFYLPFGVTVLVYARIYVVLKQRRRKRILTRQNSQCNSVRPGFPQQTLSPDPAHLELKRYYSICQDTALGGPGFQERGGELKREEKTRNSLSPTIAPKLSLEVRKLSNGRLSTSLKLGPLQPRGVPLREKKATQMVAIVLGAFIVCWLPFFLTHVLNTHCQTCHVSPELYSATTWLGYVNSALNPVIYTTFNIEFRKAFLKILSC
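Agonist-mode cell screen: cells plated at 1500/well and incubated overnight at 37 °C, then exposed to library compounds for 90 min at 37 °C. Detection reagent was added for 30–60 min at room temperature, and luminescence was read.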
DRD3 antagonist: qHTS of D3 Dopamine Receptor Antagonist: qHTS; D3R cells, DiscoveRx beta-arrestin luminescence, antagonist mode; hits give low values; actives 2.5% (n = 360,000); D(3) dopamine receptor (Homo sapiens), P35462; max response, negative = inhibition, %; in the data active = max response below about -50%; inconclusive = no clear call, values can overlap the other calls
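Cells plated overnight at 1500 cells/well, then exposed to library compounds with dopamine controls for 90 minutes at 37 degrees C. DiscoveRx reagent added for 30–60 minutes at room temperature; luminescence read, quantitative HTS format.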
LDHA block: qHTS assay for inhibitors of human lactate dehydrogenase | activity change, % (values are at about 110 or 230 µM) | purified LDHA, NADH/diaphorase-resazurin fluorescence; hits give low values | AID 1347041, 2019 | actives 0.15% (n = 480,000); in the data active = activity change below about -30%; inconclusive = mostly about -25% to -30%
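Enzyme activity of human lactate dehydrogenase 5 (2 nM; 0.06 mM NADH, 0.2 mM pyruvate, 5 min, RT) is measured via a resazurin/diaphorase fluorescence readout of residual NADH.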
PI4K2A block: qHTS for small molecular inhibitors of PI4K2A; Phosphatidylinositol 4-kinase type 2-alpha (Homo sapiens), Q9BTU6; purified PI4K2A, ADP-Glo luminescence, 1 h; hits give low values; activity change, negative = inhibition, % at 76.9 µM; actives 0.13% (n = 420,000); in the data active = activity change below about -50%; inconclusive = mostly about -30% to -49%
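ADP-Glo luminescence measured ADP generated by PI4K2A enzyme (4 ug/mL before mixing) with 1.2 mM PI substrate (pre-mix) and 300 microM ATP (pre-mix). Tris pH7.5 buffer with MgCl2, Triton X-100; 1 h reaction at ambient temperature.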
Numbers stand for hits; - = inactive; ? = inconclusive; . = no result given.

SMILES	PI5P4K alpha inh	DRD3 agonist	DRD3 antagonist	LDHA block	PI4K2A block
COC(=O)c1ccc(COC(=O)Cc2ccc3c(c2)OCCO3)cc1	.	.	.	-	.
O=C1NN(c2ccccc2)C(=O)/C1=C/c1ccc(-c2ccc(C(=O)O)cc2)o1	?	-	-	-	-
Cc1ccc(S(=O)(=O)C=CS(=O)(=O)c2ccc(C)cc2)cc1	-	-	-99	?	-
O=C(/C=C/c1ccc(Cl)cc1)Nc1cccc([S+](=O)([O-])Nc2ccccc2F)c1	.	.	.	-	.
OCCC1CN(Cc2ccc3cc(Cl)ccc3n2)CCN1Cc1ccsc1 (stereo not given)	-	-	?	-	-
N#C/C(=C/c1ccco1)C(N)=S	-59	-	?	-	-
CCOC(=O)CN(C(=O)CSc1nnc(CNc2ccc(F)cc2)n1C)c1ccccc1	-	-	-	-	-
O=C(NC1CCCCC1)C(CCc1ccccc1)N1CCc2ccccc2C1 (stereo not given)	-	-	-59.5	-	-
COc1cc(C(CCN2CCOCC2)c2c(OC)cc(OC)c3c2OC(=O)CC3c2ccc(N(C)C)cc2)cc(OC)c1OC (stereo not given)	-	-	-	-	-
Clc1ccc2c(c1)C(N1CCNCC1)Cc1ccccc1S2 (stereo not given)	-	-	-55.6	-	-
CCC(=O)Nc1ccc(Cl)c(NC(=O)c2ccc3c(c2)OCCO3)c1	.	.	.	-	.
Cc1ccc(/C=C/C(=O)NCc2ccccn2)o1	-64	-	-	-	-
CCCc1nnc(SCC(=O)N2CCCC(C)C2)n1CCOC (stereo not given)	-	-	-58	-	-
CC(=O)c1cccc(NC(=O)C2CC(=O)N(CCc3ccccc3)C2)c1 (stereo not given)	-	-	-	-	-
COCC#Cc1ccc(CC[C@H]2O[C@H]3CC[C@@H](CO)O[C@H]3C[C@H]2n2cc(C3CC3)nn2)cc1	.	.	.	.	-
COC(=O)c1cccc(OCCCN2CCC(C(O)(c3ccccc3)c3ccccc3)CC2)c1	-	-	-93	-	-
CCOC(=O)c1sc2cccc(F)c2c1S(=O)(=O)Nc1cc(OC)ccc1OC	.	.	.	-	.
C1=CCC(CN2CCNCC2)CC1 (stereo not given)	-	-	-	-	-
CCc1ccccc1NC(=O)C(OC(=O)c1ccccc1)C(OC(=O)c1ccccc1)C(=O)O (stereo not given)	.	.	.	-	.
C[C@@H](C[C@@H](O)[C@H](O)C(C)(C)O)[C@@H]1CC[C@]2(C)C3=CC[C@H]4C(C)(C)C(=O)CC[C@]4(C)[C@H]3CC[C@@]12C	-	44.8	-	-	-
CC1=C(C(=O)OCc2ccccc2)C(c2ccc3ccccc3c2)NC(=O)N1CCCCCC(=O)O (stereo not given)	?	-	-	-	-
CCCc1nnc(SCC(=O)N(CC)CC)n1CC1CCCO1 (stereo not given)	-	-	-	-	-
COc1cccc(-c2nc(C#N)c(N3CCN(C(=O)c4ccccc4OC)CC3)o2)c1	.	.	.	-	.
CCOc1cc(CNc2ccc(O)cc2)ccc1OCc1ccc(Cl)cc1	.	-	.	-	-55
COc1cc(/C=C2\SC(=O)N(c3ccc(Cl)cc3)C2=O)cc([N+](=O)[O-])c1O	-51	-	-70	-	-
SMILES	PI5P4K alpha inh	DRD3 agonist	DRD3 antagonist	LDHA block	PI4K2A block
CCOC(=O)C(C)n1cnc2c1c(=O)n(C)c(=O)n2C (stereo not given)	.	.	.	-	.
CCc1ccc(C(=O)COC(=O)C(NC(=O)c2ccc(CC)cc2)C(C)C)cc1 (stereo not given)	.	.	.	-	.
CC1CCc2sc(C(=O)NC3CCCCC3)cc2C1 (stereo not given)	-	-	-	-	-
CN(C(=O)OCc1ccccc1)C(CC(N)=O)C(=O)O (stereo not given)	.	-	-99	-	-
COc1ccc(C(CNC(=O)c2ccc(OC)c(S(=O)(=O)N3CCCC3)c2)N2CCCC2)cc1 (stereo not given)	-	-	-83	-	-
COc1cc([N+](=O)[O-])cc(/C=N/NC(=O)c2ccc(C)nc2)c1O	-	-	?	-	-
Cc1ccc(OCC(O)CN2CCN(Cc3ccc4c(c3)OCO4)CC2)c(C)c1 (stereo not given)	-	-	-60	-	-
Clc1cccc(Cl)c1CO/N=C/c1ccc(OCc2ccccc2)cc1	.	.	.	-	.
Cc1ccc(S(=O)(=O)c2ccc(C(F)(F)F)cn2)cc1	.	.	.	-	.
CCCCOCCCNC(=O)C[C@H]1C[C@@]2(C(=O)OC)C(=C[C@H](C(C)C)O[C@@H]2C2CC2)N(Cc2cccc3ccccc23)C1=O	.	.	.	.	-
CCCCCCCCN1CN2Cc3ccccc3C2CS1(=O)=O (stereo not given)	.	.	.	.	-
Cc1nc(NCCc2ccc(O)cc2)c2nnn(Cc3ccccc3)c2n1	-	-	-82	-	-
Oc1ccc(/C=N/n2c(-c3ccccc3)n[nH]c2=S)cc1Br	-52.6	-	-	-	-
O=[N+]([O-])c1ccc(O)c(/C=N/NC(=S)Nc2ccc(Cl)cc2Cl)c1	-66	-	?	-	-
CC1=NN(c2ccccc2)C(=O)C1=Cc1ccccc1	-	-	?	-	-56.6
CC(C)(C)NC(=O)NC(=O)COc1ccc2ccc(=O)oc2c1	.	.	.	-	.
COCCN1C[C@@H](CO)O[C@@H](n2cnc3c(N4CCN(C)CC4)ncnc32)C1	-	-	-	-	-
O=C1CCc2cc(S(=O)(=O)Nc3ccncc3)ccc2N1	.	.	.	-	.
CCCSc1cc(NCCOC(=O)CCC)c([N+](=O)[O-])c2nonc12	-	-	-	-	-
O=C(Nc1cccc(N=Cc2cc(Br)cc(Br)c2O)c1)c1ccco1	-59	-	-61	-	-
CC1(C)CC[C@]2(C(=O)O)CC[C@]3(C)C(=CC[C@@H]4[C@@]5(C)CC[C@H](O[C@@H]6O[C@H](C(=O)O)[C@@H](O)[C@H](O[C@@H]7OC[C@H](O)[C@H](O)[C@H]7O)[C@H]6O)C(C)(C)[C@@H]5CC[C@]43C)[C@@H]2C1	-65	-	-63	-	-
Fc1ccccc1N1NC2(CCCCC2)NC1=S	.	.	.	-	.
O=C(Nc1cccc(N=Cc2cc(Cl)cc(Br)c2O)c1)c1ccco1	-55	-	-75	-	-
COc1ccc(CNC(=O)c2c(O)c3cccc4c3n(c2=O)CCC4)cc1	-	-	-	-	-
CC1CCC/C=C/C(=O)c2c(O)cc(O)cc2CC(=O)O1 (stereo not given)	-	-	-88.8	-	?
SMILES	PI5P4K alpha inh	DRD3 agonist	DRD3 antagonist	LDHA block	PI4K2A block
O=C(O)Cn1c2ccccc2c2n[nH]c(=S)nc21	-56	-	-	-	-
Cc1cn2c(=O)cc(COc3ccc(NC(=O)c4ccc(C(C)(C)C)cc4)cc3)nc2s1	.	51	.	-	-
CCOC(=O)/C(C#N)=C/c1c(N2CCN(c3cccc(Cl)c3)CC2)nc2c(C)cccn2c1=O	-	-	-	-	-
Cc1ccccc1C(=O)Oc1ccc(OCc2ccccc2)cc1	.	.	.	-	.
O=C(COc1ccc2ccc(=O)oc2c1)N1CCCc2ccccc21	.	.	.	-	.
COc1ccc(C(=O)NCc2ccccn2)cc1	-	-	-65	-	-
COc1cc(C(=O)COC(=O)COc2ccc(Cl)cc2)cc(OC)c1OC	.	.	.	-	.
COc1cc(Cl)c(C)cc1NC(=O)CNC(C)c1ccccc1OC (stereo not given)	-	-	-	-	-
